Assay results: PubChem BioAssay (NCATS)
Records with an inconclusive call do not appear. The source made the active and inactive calls. Calls come from the whole dose curve; as a rule, active = well fitted cell-killing curve with a large enough effect; inconclusive = small, poorly fitted or top-dose-only effect, or effect the other way; inactive = no such curve, though single readings can be large or run the other way.

Experiments:
[1] = Quantitative High-Throughput drug screen in 47 multiple myeloma cell lines against the NCATS MIPE library collection: MM1R_ATCC cell viability assay (AID 1918981); note: nearly all actives have a fitted effect of over 35% in size; note: potency is the fitted concentration of half-maximal effect
Summary of the method: (§1)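 500 cells/well; MIPE 4.0 drugs pin-transferred; 48 h, 37C, 5% CO2. CellTiter-Glo, 5 min RT, luminescence. Controls: DMSO 100%, media 0%.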

[2] = Quantitative High-Throughput drug screen in 47 multiple myeloma cell lines against the NCATS MIPE library collection: KMS28PE_JCRB cell viability assay (AID 1918983); note: nearly all actives have a fitted effect of over 35% in size; note: potency is the fitted concentration of half-maximal effect
Summary of the method: as §1

[3] = Quantitative High-Throughput drug screen in 47 multiple myeloma cell lines against the NCATS MIPE library collection: L363_DSMZ cell viability assay (AID 1918984); note: nearly all actives have a fitted effect of over 40% in size; note: potency is the fitted concentration of half-maximal effect
Summary of the method: as §1

[4] = Quantitative High-Throughput drug screen in 47 multiple myeloma cell lines against the NCATS MIPE library collection: KMS34_JCRB cell viability assay (AID 1918985); note: nearly all actives have a fitted effect of over 40% in size; note: potency is the fitted concentration of half-maximal effect
Summary of the method: as §1

[5] = Quantitative High-Throughput drug screen in 47 multiple myeloma cell lines against the NCATS MIPE library collection: OCIMY7_PLB cell viability assay (AID 1918987); conditions: OCI-MY7 myeloma viability, CellTiter-Glo ATP, 48 h; viability (% of DMSO): at 45.8 µM (top of the series); note: nearly all actives have a fitted effect of over 65% in size; note: potency is the fitted concentration of half-maximal effect
Summary of the method: as §1

[6] = Quantitative High-Throughput drug screen in 47 multiple myeloma cell lines against the NCATS MIPE library collection: SKMM1_PLB cell viability assay (AID 1919863); conditions: SKMM1 myeloma viability, CellTiter-Glo ATP, 48 h; viability: stronger effect = lower value; note: nearly all actives have a fitted effect of over 35% in size; note: potency is the fitted concentration of half-maximal effect
Summary of the method: as §1

[7] = Quantitative High-Throughput drug screen in 47 multiple myeloma cell lines against the NCATS MIPE library collection: U266_ATCC cell viability assay (AID 1919864); note: nearly all actives have a fitted effect of over 35% in size; note: potency is the fitted concentration of half-maximal effect;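 for viability (% of DMSO control): 0% = media-only wells without cells and 100% = DMSO-only wells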
Summary of the method: as §1

[8] = Quantitative High-Throughput drug screen in 47 multiple myeloma cell lines against the NCATS MIPE library collection: XG6_PLB cell viability assay (AID 1919865); note: nearly all actives have a fitted effect of over 40% in size; note: potency is the fitted concentration of half-maximal effect
Summary of the method: as §1

[9] = Quantitative High-Throughput drug screen in 47 multiple myeloma cell lines against the NCATS MIPE library collection: XG1_PLB cell viability assay (AID 1919866); note: nearly all actives have a fitted effect of over 35% in size; note: potency is the fitted concentration of half-maximal effect
Summary of the method: as §1

[10] = Quantitative High-Throughput drug screen in 47 multiple myeloma cell lines against the NCATS MIPE library collection: VP6_DJ cell viability assay (AID 1919867); note: nearly all actives have a fitted effect of over 40% in size; note: potency is the fitted concentration of half-maximal effect;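 for viability (% of DMSO): 100% = DMSO-only wells and 0% = wells with media alone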
Summary of the method: as §1

[11] = Quantitative High-Throughput drug screen in 47 multiple myeloma cell lines against the NCATS MIPE library collection: UTMC2_PLB cell viability assay (AID 1919868); conditions: CellTiter-Glo ATP luminescence, 48 h; viability (% of DMSO control): at 45.8 µM (top of the series); note: nearly all actives have a fitted effect of over 55% in size; note: potency is the fitted concentration of half-maximal effect;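 for viability (% of DMSO control): 100% = DMSO-only wells and 0% = media-only wells without cells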
Summary of the method: as §1

[12] = Quantitative High-Throughput drug screen in 47 multiple myeloma cell lines against the NCATS MIPE library collection: PE2_PLB cell viability assay (AID 1919869); note: nearly all actives have a fitted effect of over 35% in size; note: potency is the fitted concentration of half-maximal effect
Summary of the method: as §1

[13] = Quantitative High-Throughput drug screen in 47 multiple myeloma cell lines against the NCATS MIPE library collection: PCM6_Riken cell viability assay (AID 1919870); note: nearly all actives have a fitted effect of over 30% in size; note: potency is the fitted concentration of half-maximal effect
Summary of the method: as §1

[14] = Quantitative High-Throughput drug screen in 47 multiple myeloma cell lines against the NCATS MIPE library collection: OPM2_DSMZ cell viability assay (AID 1919872); note: nearly all actives have a fitted effect of over 30% in size; note: potency is the fitted concentration of half-maximal effect
Summary of the method: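 qHTS of the MIPE 4.0 collection: 500 myeloma cells/well, 48 h drug exposure at 37C in 5% CO2, then CellTiter-Glo for 5 min at room temperature before luminescence reading.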

[15] = Quantitative High-Throughput drug screen in 47 multiple myeloma cell lines against the NCATS MIPE library collection: KMS11_JCRBsus cell viability assay (AID 1919873); note: nearly all actives have a fitted effect of over 50% in size; note: potency is the fitted concentration of half-maximal effect
Summary of the method: as §1

[16] = Quantitative High-Throughput drug screen in 47 multiple myeloma cell lines against the NCATS MIPE library collection: KMS28BM_JCRB cell viability assay (AID 1919874); note: nearly all actives have a fitted effect of over 35% in size; note: potency is the fitted concentration of half-maximal effect
Summary of the method: as §1

[17] = Quantitative High-Throughput drug screen in 47 multiple myeloma cell lines against the NCATS MIPE library collection: OCIMY5_PLB cell viability assay (AID 1918988); note: nearly all actives have a fitted effect of over 65% in size; note: potency is the fitted concentration of half-maximal effect
Summary of the method: as §1

[18] = Quantitative High-Throughput drug screen in 47 multiple myeloma cell lines against the NCATS MIPE library collection: OPM1_PLB cell viability assay (AID 1918989); note: nearly all actives have a fitted effect of over 40% in size; note: potency is the fitted concentration of half-maximal effect
Summary of the method: as §1

[19] = Quantitative High-Throughput drug screen in 47 multiple myeloma cell lines against the NCATS MIPE library collection: LP1_DSMZ cell viability assay (AID 1918982); note: nearly all actives have a fitted effect of over 35% in size; note: potency is the fitted concentration of half-maximal effect
Summary of the method: as §1

[20] = Quantitative High-Throughput drug screen in 47 multiple myeloma cell lines against the NCATS MIPE library collection: RPMI8226_ATCC cell viability assay (AID 1919871); note: nearly all actives have a fitted effect of over 30% in size
Summary of the method: as §1

Nc1ncn([C@@H]2O[C@H](CO)[C@@H](O)[C@@H]2O)c(=O)n1
active: Potency [1] 14800 nM | Potency [2] 20.9 µM | Potency [3] 5.9 µM | Potency [4] 11.8 µM | Potency [5] 3.72 µM | Potency [6] 13.2 µM | Potency [7] 10.5 µM | Potency [8] 9.35 µM | Potency [9] 2.96 µM | Potency [10] 11.8 µM | Potency [11] 8.33 µM | Potency [12] 18.7 µM | Potency [13] 8.33 µM | Potency [14] 14.8 µM | Potency [15] 14.8 µM | Potency [16] 16.6 µM

COc1cc([C@@H]2c3cc4c(cc3[C@@H](O[C@@H]3O[C@@H]5CO[C@@H](c6cccs6)O[C@@H]5[C@H](O)[C@@H]3O)[C@H]3COC(=O)[C@H]23)OCO4)cc(OC)c1O
active: Potency [1] 74.3 nM | Potency [2] 2.64 µM | Potency [3] 0.833 µM | Potency [4] 1.87 µM | Potency [17] 1.66 µM | Potency [18] 1.18 µM | Potency [6] 5.26 µM | Potency [7] 14.8 µM | Potency [8] 0.0469 µM | Potency [9] 0.526 µM | Potency [10] 0.469 µM | Potency [11] 0.0526 µM | Potency [12] 0.166 µM | Potency [13] 0.662 µM | Potency [14] 4.18 µM | Potency [15] 1.32 µM | Potency [16] 1.32 µM

C=C(C)[C@@H]1CC[C@]2(C)CC[C@]3(C)[C@H](CC[C@@H]4[C@@]5(C)CC[C@H](O)C(C)(C)[C@H]5CC[C@]43C)[C@@H]12
inactive: Potency [1] | Potency [2] | Potency [4] | Potency [17] | Potency [18] | Potency [8] | Potency [9] | Potency [10] | Potency [11] | Potency [12] | Potency [13] | Potency [14] | Potency [15]

NS(=O)(=O)OC[C@@H]1C[C@@H](n2ccc3c(N[C@H]4CCc5ccccc54)ncnc32)C[C@H]1O
inactive: Potency [14]
active: Potency [19] 662 nM | Potency [2] 0.935 µM | Potency [5] 0.743 µM | Potency [17] 16.6 µM | Potency [18] 16.6 µM | Potency [6] 1.05 µM | Potency [7] 8.33 µM | Potency [9] 0.332 µM | Potency [10] 1.48 µM | Potency [13] 6.62 µM | Potency [15] 0.296 µM

C[C@H](NC(=O)[C@@H](O)c1cc(F)cc(F)c1)C(=O)N[C@@H]1C(=O)N(C)c2ccccc2-c2ccccc21
active: Potency [8] 11.8 µM | Potency [9] 16.6 µM | Potency [15] 1.87 µM
inactive: Potency [19] | Potency [2] | Potency [4] | Potency [18] | Potency [7] | Potency [13] | Potency [20] | Potency [16]

Cc1onc(-c2ccccc2)c1C(=O)N[C@@H]1C(=O)N2[C@@H](C(=O)O)C(C)(C)S[C@@H]12
inactive: Potency [1] | Potency [5] | Potency [18] | viability [6] 123% | Potency [7] | Potency [8] | Potency [9] | Potency [13] | Potency [20] | Potency [14]

Cc1cnc(NC(=O)Nc2cc(Br)c(C)cc2OC[C@@H]2CNCCO2)cn1
active: Potency [1] 743 nM | Potency [2] 13.2 µM | Potency [4] 3.32 µM | Potency [18] 0.526 µM | Potency [8] 0.743 µM | Potency [9] 1.66 µM | Potency [10] 4.69 µM | Potency [11] 1.48 µM | Potency [12] 1.87 µM | Potency [13] 10.5 µM | Potency [15] 5.26 µM | Potency [16] 14.8 µM

Cc1cc(O)c2c(c1)C(=O)c1cccc(O)c1C2=O
inactive: Potency [19] | Potency [2] | Potency [3] | Potency [4] | Potency [5] | Potency [18] | Potency [8] | Potency [9] | Potency [12] | Potency [13] | Potency [20] | Potency [14] | Potency [15] | Potency [16]
